# Measured values as given in the supplement of paper PMC8371130.
# Structures can show the parent of a compound that is named as a salt.
# Test system: HL-1
# Assay: relative cell viability (CellTiter-Glo) vs DMSO control (% of DMSO control); higher = more viable cells
# Details: oxygen condition: hypoxia 48 h (1% O2) + reoxygenation 24 h; 5000 nM
# How it was run: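 One day after HL-1 mouse atrial cardiomyocytes were plated (1000 cells per well, 384-well plates) with compounds at 40, 200, 1000 or 5000 nM in 0.01% DMSO, they were transferred to a hypoxic workstation at 1% O2. After 48 h there, the cells were reoxygenated for 24 h in a normal incubator, and comparison cells stayed in normoxia throughout the same time. Cell viability was quantified with CellTiter-Glo luminescence and normalised to vehicle-treated control cells.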
row,SMILES,relative cell viability
1,O=C(CCCN1CC=C(n2c(=O)[nH]c3ccccc32)CC1)c1ccc(F)cc1 [Droperidol],103
2,Cc1ccc(C)c(OCCCC(C)(C)C(=O)O)c1 [Gemfibrozil],103
3,CC(C)[C@H](N)C(=O)OCC(CO)OCn1cnc2c(=O)nc(N)[nH]c21 (stereo partly drawn) [valganciclovir hydrochloride],121
4,CCCCCN(C)CCC(O)(P(=O)(O)O)P(=O)(O)O [Ibandronate sodium],91
5,CN(C)CCC(c1ccccc1)c1ccccn1 (stereo not drawn) [Pheniramine Maleate],117
6,O=C1c2c(O)ccc(O)c2C(=O)c2c(NCCNCCO)ccc(NCCNCCO)c21 [Mitoxantrone Hydrochloride],3.1
7,CCN(CC)CCNC(=O)c1c(C)[nH]c(/C=C2\C(=O)Nc3ccc(F)cc32)c1C [Sunitinib Malate],115
8,CCCc1nn(C)c2c(=O)[nH]c(-c3cc(S(=O)(=O)N4CCN(C)CC4)ccc3OCC)nc12 [Sildenafil citrate],104
9,CCCCOc1ccc(OCCCN2CCOCC2)cc1 [Pramoxine HCl],118
10,COc1ccc(CN2CCN(C(c3ccc(F)cc3)c3ccc(F)cc3)CC2)c(OC)c1OC [Lomerizine HCl],106
11,COc1ccc(-c2nc3cc(C4=NNC(=O)CC4C)ccc3[nH]2)cc1 (stereo not drawn) [Pimobendan],109
12,NS(=O)(=O)c1cc2c(cc1Cl)N=C(CSCc1ccccc1)NS2(=O)=O [Benzthiazide],107
13,CNC[C@@H](O)c1ccc(O)c(O)c1 [L-Adrenaline],99.2
14,CO[C@H]1C(=O)[C@]2(C)[C@@H](OC)C[C@H]3OC[C@@]3(OC(C)=O)[C@H]2[C@H](OC(=O)c2ccccc2)[C@]2(O)C[C@H](OC(=O)[C@H](O)[C@@H](NC(=O)OC(C)(C)C)c3ccccc3)C(C)=C1C2(C)C [Cabazitaxel],36.6
15,OCC(CO)N[C@H]1C[C@](O)(CO)[C@@H](O)[C@H](O)[C@H]1O [Voglibose],113
16,COc1ccc2c(c1OC)C(=O)O[C@@H]2[C@H]1c2c(cc3c(c2OC)OCO3)CCN1C [Noscapine HCl],103
17,CCOC(=O)[C@H](CCc1ccccc1)N[C@H]1CS[C@H](c2cccs2)CN(CC(=O)O)C1=O [Temocapril HCl],112
18,C#C[C@]1(O)CC[C@H]2[C@@H]3CCc4cc(O)ccc4[C@H]3CC[C@@]21C [Ethinyl Estradiol],107
19,CNNCc1ccc(C(=O)NC(C)C)cc1 [Procarbazine HCl],108
20,O=C1O[C@H]([C@@H](O)CO)C([O-])=C1O.[Na+] [Sodium ascorbate],117

row,SMILES,relative cell viability
1,CCOc1ccc2nc(S(N)(=O)=O)sc2c1 [Ethoxzolamide],105
2,CC(CCc1ccc(O)cc1)NCC(O)c1ccc(O)cc1 (stereo not drawn) [Ractopamine HCl],60.4
3,CCN[C@H]1CN(CCCOC)S(=O)(=O)c2sc(S(N)(=O)=O)cc21 [Brinzolamide],3.36
4,COC(=O)CCc1ccc(OCC(O)CNC(C)C)cc1 (stereo not drawn) [Esmolol HCl],80.4
5,CNC1CCCN(c2c(F)cc3c(=O)c(C(=O)O)cn(C4CC4)c3c2OC)C1 (stereo not drawn) [Balofloxacin],107
6,C[C@H](N[C@@H](CCc1ccccc1)C(=O)O)C(=O)N1CCC[C@H]1C(=O)O [Enalaprilat dihydrate],110
7,O=S(=O)(O)CCS [Mesna],120
8,Cl.N=C(N)NCCC[C@H](N)C(=O)O [L-Arginine HCl],118
9,O=C1CCc2cc(OCCCCc3nnnn3C3CCCCC3)ccc2N1 [Cilostazol],107
10,CCCC(CCC)C(=O)O[C@H]1C[C@H]2CC[C@@H](C1)[N+]2(C)C [Anisotropine Methylbromide],97.8
11,CCCc1nc(C(C)(C)O)c(C(=O)OCc2oc(=O)oc2C)n1Cc1ccc(-c2ccccc2-c2nnn[nH]2)cc1 [Olmesartan medoxomil],105
12,CN1CCOC(c2ccccc2)c2ccccc2C1 (stereo not drawn) [Nefopam HCl],93.2
13,CCOC(=O)c1ccc(OC(=O)CCCCCNC(=N)N)cc1 [Gabexate mesylate],108
14,NCCS [Cysteamine HCl],106
15,CC(C)C[C@H](NC(=O)[C@@H](O)[C@H](N)Cc1ccccc1)C(=O)O [Ubenimex],103
16,CC1CCc2cc(F)cc3c(=O)c(C(=O)O)cn1c23 (stereo not drawn) [Flumequine],108
17,COC(=O)C1=C(C)NC(C)=C(C(=O)OC(C)C)C1c1cccc2nonc12 (stereo not drawn) [Isradipine],104
18,CC1(C)Cc2c(-c3ccccc3)c(-c3ccc(Cl)cc3)c(CC(=O)O)n2C1 [Licofelone],105
19,C#C[C@]1(O)CC[C@H]2[C@@H]3CCc4cc(OC)ccc4[C@H]3CC[C@@]21C [Mestranol],101

# Same assay, conditions: oxygen condition: normoxia 72 h; 40 nM
row,SMILES,relative cell viability
1,O=C(CCCN1CC=C(n2c(=O)[nH]c3ccccc32)CC1)c1ccc(F)cc1 [Droperidol],97.3
2,Cc1ccc(C)c(OCCCC(C)(C)C(=O)O)c1 [Gemfibrozil],102
3,CC(C)[C@H](N)C(=O)OCC(CO)OCn1cnc2c(=O)nc(N)[nH]c21 (stereo partly drawn) [valganciclovir hydrochloride],108
4,CCCCCN(C)CCC(O)(P(=O)(O)O)P(=O)(O)O [Ibandronate sodium],99.9
5,CN(C)CCC(c1ccccc1)c1ccccn1 (stereo not drawn) [Pheniramine Maleate],105
6,O=C1c2c(O)ccc(O)c2C(=O)c2c(NCCNCCO)ccc(NCCNCCO)c21 [Mitoxantrone Hydrochloride],4.75
7,CCN(CC)CCNC(=O)c1c(C)[nH]c(/C=C2\C(=O)Nc3ccc(F)cc32)c1C [Sunitinib Malate],105
8,CCCc1nn(C)c2c(=O)[nH]c(-c3cc(S(=O)(=O)N4CCN(C)CC4)ccc3OCC)nc12 [Sildenafil citrate],107
9,CCCCOc1ccc(OCCCN2CCOCC2)cc1 [Pramoxine HCl],110
10,COc1ccc(CN2CCN(C(c3ccc(F)cc3)c3ccc(F)cc3)CC2)c(OC)c1OC [Lomerizine HCl],68.3
11,COc1ccc(-c2nc3cc(C4=NNC(=O)CC4C)ccc3[nH]2)cc1 (stereo not drawn) [Pimobendan],109
12,NS(=O)(=O)c1cc2c(cc1Cl)N=C(CSCc1ccccc1)NS2(=O)=O [Benzthiazide],99.7
13,CNC[C@@H](O)c1ccc(O)c(O)c1 [L-Adrenaline],100
14,CO[C@H]1C(=O)[C@]2(C)[C@@H](OC)C[C@H]3OC[C@@]3(OC(C)=O)[C@H]2[C@H](OC(=O)c2ccccc2)[C@]2(O)C[C@H](OC(=O)[C@H](O)[C@@H](NC(=O)OC(C)(C)C)c3ccccc3)C(C)=C1C2(C)C [Cabazitaxel],24.7
15,OCC(CO)N[C@H]1C[C@](O)(CO)[C@@H](O)[C@H](O)[C@H]1O [Voglibose],105
16,COc1ccc2c(c1OC)C(=O)O[C@@H]2[C@H]1c2c(cc3c(c2OC)OCO3)CCN1C [Noscapine HCl],94.9
17,CCOC(=O)[C@H](CCc1ccccc1)N[C@H]1CS[C@H](c2cccs2)CN(CC(=O)O)C1=O [Temocapril HCl],104
18,C#C[C@]1(O)CC[C@H]2[C@@H]3CCc4cc(O)ccc4[C@H]3CC[C@@]21C [Ethinyl Estradiol],107
19,CNNCc1ccc(C(=O)NC(C)C)cc1 [Procarbazine HCl],97.6
20,O=C1O[C@H]([C@@H](O)CO)C([O-])=C1O.[Na+] [Sodium ascorbate],98.8

row,SMILES,relative cell viability
1,CCOc1ccc2nc(S(N)(=O)=O)sc2c1 [Ethoxzolamide],102
2,CC(CCc1ccc(O)cc1)NCC(O)c1ccc(O)cc1 (stereo not drawn) [Ractopamine HCl],98.9
3,CCN[C@H]1CN(CCCOC)S(=O)(=O)c2sc(S(N)(=O)=O)cc21 [Brinzolamide],98.2
4,COC(=O)CCc1ccc(OCC(O)CNC(C)C)cc1 (stereo not drawn) [Esmolol HCl],104
5,CNC1CCCN(c2c(F)cc3c(=O)c(C(=O)O)cn(C4CC4)c3c2OC)C1 (stereo not drawn) [Balofloxacin],101
6,C[C@H](N[C@@H](CCc1ccccc1)C(=O)O)C(=O)N1CCC[C@H]1C(=O)O [Enalaprilat dihydrate],104
7,O=S(=O)(O)CCS [Mesna],112
8,Cl.N=C(N)NCCC[C@H](N)C(=O)O [L-Arginine HCl],100
9,O=C1CCc2cc(OCCCCc3nnnn3C3CCCCC3)ccc2N1 [Cilostazol],105
10,CCCC(CCC)C(=O)O[C@H]1C[C@H]2CC[C@@H](C1)[N+]2(C)C [Anisotropine Methylbromide],96.3
11,CCCc1nc(C(C)(C)O)c(C(=O)OCc2oc(=O)oc2C)n1Cc1ccc(-c2ccccc2-c2nnn[nH]2)cc1 [Olmesartan medoxomil],97
12,CN1CCOC(c2ccccc2)c2ccccc2C1 (stereo not drawn) [Nefopam HCl],60.3
13,CCOC(=O)c1ccc(OC(=O)CCCCCNC(=N)N)cc1 [Gabexate mesylate],101
14,NCCS [Cysteamine HCl],102
15,CC(C)C[C@H](NC(=O)[C@@H](O)[C@H](N)Cc1ccccc1)C(=O)O [Ubenimex],101
16,CC1CCc2cc(F)cc3c(=O)c(C(=O)O)cn1c23 (stereo not drawn) [Flumequine],106
17,COC(=O)C1=C(C)NC(C)=C(C(=O)OC(C)C)C1c1cccc2nonc12 (stereo not drawn) [Isradipine],108
18,CC1(C)Cc2c(-c3ccccc3)c(-c3ccc(Cl)cc3)c(CC(=O)O)n2C1 [Licofelone],92.9
19,C#C[C@]1(O)CC[C@H]2[C@@H]3CCc4cc(OC)ccc4[C@H]3CC[C@@]21C [Mestranol],99.9
